# According to PubChem BioAssay AID1508600 (Functional Genomics Laboratory (NCATS/FGL), 2020):
# The whole screen tested about 53,000 sequences, of which about 3,700 (7%) were called active. Only a selection was taken, and actives are over-represented in it overall. Unmarked numbers belong to inactive results.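 How the source made its calls: active means gene knockdowns whose robust z-score for IL-1 alpha signal is at least 2 or at most -2, so actives lie on both sides; inactive means the rest.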
# Experiment: Components of the Cytosolic LPS Sensing Pathway: Gene Identification via Genome-wide siRNA Screen;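 further: robust z of the log signal after scaling to non-targeting control siRNA wells of the plate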
# Conditions: RAW264.7 macrophages, IL-1a HTRF, actives lie on both sides, screened at 100 nM (by protocol), cells primed 5 h with Pam3CSK4 first
# Outline: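 RAW264.7; siRNA 100 nM final, RNAiMAX, 48h 37 degrees C; Pam3CSK4 5 h; LipidA + TransIT-TKO 24 h; IL-1a HTRF; CellTiter-Glo viability; robust z vs negative-control median.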
row,Sequence,z-score
1,GGAAAGGAACUAGCAACGATT against Art3,-0.642
2,GGAUUCAGAAGGCCUCAGUTT against Olfr399,0.132
3,GGAACUAUCCAGUAGGUAGTT against Mill2,0.846
4,GGGCUAUGUUGUCUCAAAATT against Gsdma2,0.861
5,GGACCACUUGUAGUAUUUGTT against Map7d1,0.593
6,GGAGGAUGAUGAGGAGGAUTT against Ppp1r1b,2.35 (active)
7,GCUGCUAGCAAAAAGAACUTT against Yaf2,2.24 (active)
8,GGGUCAAUCAGAAGCUAGGTT against Creb3l4,-0.573
9,CCAAUCCAAUGAAUGUUUCTT against A330070K13Rik,-1.75
10,CCUAUAAUGGAGAUGAUACTT against Spty2d1,-0.46
11,GCCUGGUAGUUAGUCAGAATT against Klf11,2.4 (active)
12,GCUAGAAAGGACUUCGUGGTT against Pla2g4f,-2.36 (active)
13,GCAGACAGAUCGCUUCAACTT against Dok4,-0.882
14,GGAGAUAAAAAUCCAAGCATT against Stx19,0.274
15,GGCUACCAAGGCAGUUUCCTT against Glis1,-1.35
16,GGGAAACAGAAGUAUCUAUTT against Ar,-0.708
17,GCUCAGCAGGAAAUAACAGTT against Ccdc90b,-2.06 (active)
18,GGUAACAAACUACAUUUGCTT against Pcdhb16,2.7 (active)
19,GCUGCUACGUGUUCAAGGUTT against Ctss,0.00488
20,GGAGGAACCUCAGAAACAGTT against Knstrn,-2.19 (active)
21,GCCCAAAGAUGACAUCGUATT against Gars,1.74
22,GGUCCUUUGAUGCUGACUGTT against Sfrp4,-2.07 (active)
23,CGCAGAGAAGGACUAUCUUTT against Ush1c,-1.58

row,Sequence,z-score
1,UCCAGAGGAUCCGCUGUGATT against Krt74,-0.632
2,GGAGACAUUCACUGUCUUCTT against Ephb4,-0.322
3,CCUUUGCCUUCAGUUUUAUTT against Pramel20,0.864
4,GGAAGUUGGUGAGCUGGUATT against Ccl17,2.4 (active)
5,GCAUUUUGUGGAAAAGGCUTT against Olfr582,-2.19 (active)
6,GGUUGUCGUCAACAAGAGCTT against Krt72,1.96
7,CCUCUUAGAUCAGGAUUAUTT against Usp37,0.991
8,CCAUAAAUGAGUCUUCAUUTT against Bnip5,-0.0535
9,GCUGAUCCUCUCCCUUCAUTT against Tas2r131,-0.463
10,GGAGAAACUAUGAUCUUUATT against Mmp13,0.117
11,GGAAAGACAAAAUCUAUGATT against Peg3,-0.777
12,CGAUUCUUUAGGAACUUUGTT against Pak7,-0.0771
13,GGCAAGAAACAGUCAUAAGTT against Eps8l3,0.404
14,CGAUUACAUCCUUUUUGACTT against Gpn3,-0.228
15,GGUGACCAAAAAAGCUUUATT against Pax9,1.37
16,UACUACAACCGCACAGUGATT against Tmc6,0.522
17,GGUAUUGUGAAACGUACACTT against Ky,0.914
18,GACCACAAUAUUGAGGAUCTT against Zfp119b,-0.329
19,GCCACUCAAAGUUCGAAGGTT against Tmem51,-0.515
20,GGCUUGAUGGGCUUUUUGCTT against Ndufb8,0.285
21,CGUGAGCACAAAAAUAUUGTT against Fchsd2,-0.251
22,GGACAGACGUGCACUUAGATT against Garnl3,0.875
23,CCACUGCACUGUAAAUCAATT against Glrx5,-1.41

row,Sequence,z-score
1,GGUGUUUCAUAUGGUUACUTT against Psma3,-0.94
2,GGAUAACCUAUCGAAUCUCTT against Dsg4,1.26
3,GGGAGUUGUAGUAUUAGUATT against Zfp94,-1.19
4,GGGUUCUCAAGGUUGCAUUTT against Frs3,1.15
5,GGCAUCACACAGGAGAAAATT against Ppp1r16b,-0.391
6,GCUUUCUUACCAAGAGUCATT against Vsig8,-2.89 (active)
7,CCAAUAUGAGACCAUCAUUTT against Sv2b,0.385
8,GGUCAAGAGUGCAUUCAAATT against Olfr1445,0.266
9,CCACAAUUACCCAGUAUGATT against Olfr498,-0.939
10,CGUGUAGCAAUGAGAUAUUTT against Trpc5,0.162
11,GGUGGAGGUGUGAUGGAUUTT against Slamf1,5.09 (active)
12,GGUGACAAACCGAUACUUGTT against Cope,-0.966
13,GGUAGAGGUGGAAUGUAGCTT against Qprt,1.36
14,GGGUGAAAGAAAGAAAGAATT against Plp1,-0.883
15,GGGUAAUACUCUUUGGUGCTT against Olfr594,0.34
16,GGAGGCAUGAUAAGCUUCGTT against Pmm1,-0.425
17,GGAGGAGAAAACAGGAAUUTT against H2-Eb1,-0.03
18,GCAUGUGAAAUCUAGAUCATT against Cks1b,-0.0851
19,GGAAUUUUCUCGAUUUCACTT against Pde6b,1.13
20,GGAACACUCCAGUUUGAAUTT against Thsd1,1.09
21,GCACAGUUGGCAACCUUUATT against S100a9,-0.029
22,GGCAUUACAUUUCAAUGAATT against Serpinb12,-0.71
23,CCCUCAACCUCCAACCACATT against Ceacam1,-2.15 (active)
